# High-throughput results: PubChem BioAssay, National Center for Advancing Translational Sciences (NCATS)
# Most compounds without a hit are left out; they make up all but 9% or so of the library.
# ALDH1A1 inh: qHTS Assay for Inhibitors of Aldehyde Dehydrogenase 1 (ALDH1A1). actives 7.3% (n = 220,000). Aldehyde dehydrogenase 1A1 (Homo sapiens), P00352. Potency, µM (top dose mostly 75.3 µM), for inactives: at the top dose activity, negative = inhibition, most hits filed as inhibitors. Purified ALDH1A1, NADH fluorescence, propionaldehyde substrate. AID 1030, 2008; active = well fitted inhibition curve with a large enough effect, not every such curve was filed as active; inconclusive = small, poorly fitted or top-dose-only effect, or another doubt; inactive = no such curve, though single readings can be large or run the other way;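 note: plate controls were no enzyme wells and a reference inhibitor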
# Target sequence (P00352 whole entry, looked up): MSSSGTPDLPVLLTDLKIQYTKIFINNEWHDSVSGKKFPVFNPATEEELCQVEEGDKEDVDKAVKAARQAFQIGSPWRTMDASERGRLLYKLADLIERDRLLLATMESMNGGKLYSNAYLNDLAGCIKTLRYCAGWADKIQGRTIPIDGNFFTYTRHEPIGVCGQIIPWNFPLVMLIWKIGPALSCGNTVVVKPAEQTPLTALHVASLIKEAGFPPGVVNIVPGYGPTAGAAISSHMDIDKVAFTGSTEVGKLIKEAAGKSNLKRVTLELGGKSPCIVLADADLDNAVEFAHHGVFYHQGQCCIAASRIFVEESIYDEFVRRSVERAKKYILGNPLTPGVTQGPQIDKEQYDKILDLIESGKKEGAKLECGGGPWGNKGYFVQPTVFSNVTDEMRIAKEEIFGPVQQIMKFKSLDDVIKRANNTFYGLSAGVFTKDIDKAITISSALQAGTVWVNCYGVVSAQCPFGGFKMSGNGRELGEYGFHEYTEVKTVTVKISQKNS
# HTT cytoprotect: qHTS Multiplex Assay to Identify Dual Action Probes in a Cell Model of Huntington: Cytoprotection (ATP). PC12 HTT-Q103 induced, cytoprotection, ATP luminescence, 40 h. Potency, µM (top dose mostly 56.4 µM), without a hit: cytoprotection (ATP increase), most hits filed as activators. actives 0.14% (n = 230,000). AID 1471, 2008; note: % of control where 0% means no effect; nearly all actives have a fitted effect of over 45% in size
#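 Compounds added alongside 100 nM tebufenozide, which induces toxic Q103 huntingtin exon 1-GFP in stable PC12 cells; surviving cells quantified by luminescent ATP measurement. Medium: phenol red-free DMEM, 5% equine and 5% calf serum.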
# Luc counter: Counterscreen for Luciferase (Kinase-Glo TM) Inhibition; Kinase-Glo luciferase, ATP luminescence, 8 min; Potency, µM (highest dose often 38.3 µM), inactives show at the highest dose activity change, negative = inhibition, actives largely listed as inhibitors; actives 0.28% (n = 200,000); note: % is set by controls: 0 for no effect and ±100 for the full control effect; nearly all actives have a fitted effect of over 60% in size
#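 Inhibition of Kinase-Glo luciferase light generation was assessed at 10 uM ATP in pH 7.2 imidazole buffer, with luminescence measured after eight minutes at ambient temperature.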
# HTT aggregate: qHTS Multiplex Assay to Identify Dual Action Probes in a Cell Model of Huntington: Aggregate Formation (GFP) | Potency, µM (series often up to 46.1 µM), inactives show at the highest dose activity change, negative = inhibition, actives largely listed as inhibitors | AID 1688, 2009 | PC12 HttQ103-GFP aggregates, Acumen cytometry, 40 h | actives 1.1% (n = 220,000); note: % is set by controls: 0 for no effect and ±100 for the full control effect; nearly all actives have a fitted effect of over 60% in size
#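 Compounds (qHTS titration) were added to PC12 cells expressing an ecdysone-driven HTT exon 1 Q103–GFP fusion after induction with 100 nM tebufenozide. Aggregate formation was measured as GFP objects in cell lysates.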
# HPGD inh: qHTS Assay for Inhibitors of HPGD (15-Hydroxyprostaglandin Dehydrogenase) | AID 894, 2007 | actives 4.3% (n = 150,000) | Potency, µM, for inactives: at the highest dose activity change, negative = inhibition, most hits filed as inhibitors | purified HPGD, NADH fluorescence kinetic, PGE2 substrate; active = well fitted inhibition curve with a large enough effect, not every such curve was filed as active; inconclusive = small, poorly fitted or top-dose-only effect, or another doubt; inactive = no such curve, though single readings can be large or run the other way; note: % is set by controls: 0 for no effect and ±100 for the full control effect
# Target sequence (P15428 whole entry, looked up): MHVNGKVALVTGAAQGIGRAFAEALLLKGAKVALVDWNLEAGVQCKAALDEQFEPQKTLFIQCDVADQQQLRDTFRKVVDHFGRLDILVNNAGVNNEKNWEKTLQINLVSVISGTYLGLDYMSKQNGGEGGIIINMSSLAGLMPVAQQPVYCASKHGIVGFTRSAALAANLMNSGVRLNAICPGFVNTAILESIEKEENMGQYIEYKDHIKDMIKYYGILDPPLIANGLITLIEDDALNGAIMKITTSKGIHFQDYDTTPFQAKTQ
#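 NADH formation kinetics: reaction with 30 uM PGE2 and 1 mM NAD+ (final), 20 nM enzyme, Tris-HCl pH 8 with Tween 20, after 15 min compound preincubation at room temperature. Fluorescence change, last versus first of five reads.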
# LMNA splice mod: qHTS Assay for Modulators of Lamin A Splicing | actives 0.01% (n = 200,000) | Potency, µM (highest dose often 46.1 µM), for inactives: at the top dose ratio change, negative = inhibition, usual class: inhibitors | HeLa LMNA splicing GFP/RFP minigene ratio, 48 h; active = well fitted inhibition curve with a large enough effect in the signal ratio, with a control signal flat, not every such curve was filed as active; inconclusive = small, poorly fitted or top-dose-only effect, or effect the other way, or a change in a side signal; the % refers to the signal ratio; note: % is set by controls: 0 for no effect and ±100 for the full control effect
#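 Read-out is the ratio of GFP to DsRed2 object intensity, acquired by 488 nm laser-scanning cytometry on HeLa lamin A-EGFP minigene reporter cells. Compound incubation 48 hrs at 37 °C in Opti-MEM with 2% FBS; DMSO 0.5% final.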
# * hit, by the source's call; ? = inconclusive; · = not tested or not shown; [ ] = another dose, or the depositor's remark. Unless noted, calls come from the whole dose curve; as a rule, active = well fitted curve in the direction sought with a large enough effect; inconclusive = small, poorly fitted or top-dose-only effect, or another doubt; inactive = no such curve, though single readings can be large; an effect the other way counts as inactive or inconclusive. Potency is the fitted concentration of half-maximal effect.
SMILES,ALDH1A1 inh,HTT cytoprotect,Luc counter,HTT aggregate,HPGD inh,LMNA splice mod
CC1(C)CC(=O)C(C=Nc2ccc(N)cc2)=C(O)C1,11µM*,13%,-1%,-5%,·,·
Nn1c(SCc2ccccc2F)nnc1-c1ccncc1,·,17%[10 µM],·,-4%[9.22 µM],·,·
CC(NC(=O)c1ccccc1NC(=O)c1ccncc1)c1ccccc1 (configuration not stated),28µM*,-32%,2%,2%[9.22 µM],·,·
CCOc1cc(/C=C2\C(=O)N(c3cccc(C(F)(F)F)c3)C(=O)c3ccccc32)ccc1O,?,-5%[10 µM],-2%,-6%,?,-1%
Cc1cc(-c2ccccc2)nc(-c2ccccc2)c1C,?,7%[10 µM],13µM*,7%[9.22 µM],·,-3%[46 µM]
Cc1cc(NC(=S)N(Cc2ccc(Cl)cc2)Cc2ccc(C(=O)O)cc2)ccc1Cl,-5%,-26%,11%,-10%,·,3%[46 µM]
CSc1nc2ccc(S(=O)(=O)NC3CCCCC3)cc2s1,?,3%,-2%,?,16µM*,?
CN1CCN(C(c2ccccn2)c2cc(Cl)c3cccnc3c2O)CC1 (configuration not stated),10µM*,-124%,0%,?,·,?
CCN(CC)C(=O)CSc1nc2ncc(Br)cc2[nH]1,?,-2%,·,1%,·,-1%
COc1ccc(N2CCN(C(=O)c3cnc(N4CCCC4)nc3C)CC2)cc1,·,·,·,·,·,7%[46 µM]
Clc1ccc(Cl)c(-c2nn3c(COc4ccccc4)nnc3s2)c1,3.5µM*,-6%[0.074 µM],1%,-7%,10µM*,4%
C=CCN1C(=O)C2C3C=CC(C2C1=O)C1C2C(=O)N(CC=C)C(=O)C2C31 (configuration not stated),0.71µM*,17%[10 µM],2%,18%[9.22 µM],·,·
O=C(Nc1cccc(O)c1)C(Cc1ccccc1)N1C(=O)c2cccc3cccc(c23)C1=O (configuration not stated),-2%,16%[10 µM],2%,11%,-23%,-21%
C=CCn1c(-c2cccnc2)n[nH]c1=S,8%,0%[10 µM],-2%,10%,1%,-7%
COC(=O)C1Sc2[nH]c(=O)sc2C(c2ccc(Cl)cc2)C1C(=O)OC (configuration not stated),11µM*,-15%,15%,-1%,-14%,1%
CC(=O)N/C(=C/c1ccc2c(c1)OCO2)C(=O)NCC(=O)O,0%,·,2%,3.2µM*,-12%,-3%
COc1ccc(-n2c(SCC(=O)Nc3ccc4c(c3)OCO4)nc3c(c2=O)SCC3)cc1,?,-43%,16%,-1%,?,-5%
COc1ccc(CCN(C)CC(O)c2ccccc2)cc1OC (configuration not stated),18µM*,-38%,-11%,-8%,·,6%[46 µM]
Cc1cc(C(=O)CN2CCC(C)CC2)c(C)n1-c1ccc(F)cc1,3%,-16%[10 µM],3%,7%,-5%,-9%
CC12C(=O)N(Cc3ccco3)C(=O)C1C1c3ccccc3C2c2ccccc21 (configuration not stated),16µM*,-4%,2%,16%,-21%,-4%
Cc1ccccc1N1CCN(S(=O)(=O)c2ccc3oc(=O)ccc3c2)CC1,-3%,2%[10 µM],2%,10µM*,-16%,-18%
O=C(CN1C(=O)c2ccccc2C1=O)NCCc1c[nH]c2ccccc12,6%,·,0%,2%,-13%,4%
Cc1nn(C)cc1S(=O)(=O)N1CCN(Cc2cccc(Cl)c2)CC1,22µM*,9%[10 µM],-8%,1%[9.22 µM],·,19%[46 µM]
Cc1ccc(-c2noc(CCC(=O)NCc3ccco3)n2)cc1,?,2%,-3%,14%,28µM*,14%
CCC(C)(C(=O)NC1CCCC1)N(CC1CCCO1)C(=O)CNC(=O)c1ccccc1 (configuration not stated),-9%,-6%,1%,-4%,1%,0%
SMILES,ALDH1A1 inh,HTT cytoprotect,Luc counter,HTT aggregate,HPGD inh,LMNA splice mod
Cc1c(Cl)cccc1NC(=O)CN1CCC(NC(=O)C2CCCCC2)CC1,4%,13%,-1%,-27%,-11%,6%
COc1cc([C@H]2[C@@H]3CCCC[C@]3(O)CCN2Cc2ccccc2F)ccc1O,5%,-1%,0%,14%,-10%,4%
O=S(=O)(c1cccc(-c2n[nH]c(=S)n2Cc2ccccc2)c1)N1CCOCC1,·,6%[10 µM],·,14%[9.22 µM],·,·
CC(=O)c1nnn(-c2cccc([N+](=O)[O-])c2)c1C,-7%,-15%,-2%,8%,·,·
NC(=S)N=Nc1c(O)n(CCCl)c2ccccc12,?,4%,4%,33%,·,?
CCOC(=O)c1c(N2CCCCC2)c2ccccc2[nH]c1=O,?,-7%,-5%,-22%,-13%,7%
CC1(C)Cc2cccc(C(=O)NCc3ccco3)c2O1,?,4%[10 µM],·,-11%[9.22 µM],·,?
C#CCNC(=O)/C=C/c1ccc(C)cc1,5%,·,-5%,21%,-28%,12%
O=C(c1cc(-c2ccco2)nn1-c1cccc(Cl)c1)N1CCCCC1,3.5µM*,-1%[10 µM],4%,31%,1.6µM*,1%
N#C/C(=C\c1c[nH]c2ccccc12)C(=O)c1ccc(O)c(O)c1,?,9%[1.9 µM],-5%,·,3.5µM*,?
COc1ccc(S(=O)(=O)Nc2ccc(Cl)cn2)c(C)c1C,13µM*,2%[10 µM],7%,6%,-30%,?
C/C(=N\Nc1cc(-c2ccccc2)nc(-c2ccccc2)n1)c1ccc(O)c(C)c1,-1%,-8%[10 µM],2%,1%,?,-26%
CC(=O)N(C(C)=O)c1ncc2c([nH]c3ccccc32)c1C#N,?,-5%,-3%,3.2µM*,?,8%
CN1C=C/C(=C\c2cc[n+](C)c3ccccc23)c2ccccc21,?,-184%,-4%,7.1µM*,·,·
CC1=C(C(=O)Nc2ccc(C)cc2C)C(c2cccs2)NC(=S)N1 (configuration not stated),?,-7%[10 µM],2%,?,-7%,-16%
O=C1NC[C@H](Cc2ccc(O)cc2)N(CCc2cccc3ccccc23)C1=O,·,11%[10 µM],·,-32%[9.22 µM],·,·
O=C(Nc1nc2ccc(F)cc2s1)C1=NN(c2ccccc2)C(=O)CC1,?,7%[10 µM],-3%,-14%,-15%,-9%
Cc1ccc(S(=O)(=O)/N=C2\SC(CC(=O)Nc3ccc(F)cc3)C(=O)N2c2ccccc2)cc1 (configuration not stated),5.6µM*,-6%[10 µM],-1%,-3%,-20%,1%
COc1ccc(CONc2ncnc3nonc23)cc1[N+](=O)[O-],14µM*,?,1%,-20%,·,·
Cn1c(=O)c2c(ncn2Cc2cc(-c3ccccc3)no2)n(C)c1=O,4%,-10%,2%,?,-2%,-18%
O=C(O)C1C2C=CC(C2)C1C(=O)NCCCn1ccnc1 (configuration not stated),-8%,9%[0.074 µM],5%,11%,-8%,13%
